Experimental findings from PubChem BioAssay are described below.

By inhibition is commonly meant the drop in the measured response relative to a control, in per cent.

The nature of assay [1]: rapamycin-like changes in RPL19A-GFP expression – cell-based, S. cerevisiae, multiplex flow cytometry, primary screen (AID 1862; in the data active = percent of DMSO control GFP below about 86%;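 also: lower values mimic rapamycin by blocking the RPL19A rise seen in DMSO cells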). The following applies: S. cerevisiae RPL19A-GFP strain, flow cytometry fluorescence, 3 h; at 10 µM; stronger effect = lower value. In general terms: Flow cytometry measures light scatter and fluorescence of single cells or particles in a stream.
Assay [2] in a line: TOR pathway GLN3 branch reporter MEP2-GFP changes – S. cerevisiae, multiplex flow cytometry, primary screen (AID 1867;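 active = GFP response, as percent of the DMSO control, above the screen-wide mean plus 3 SD, about 139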;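 also: median GFP channel fluorescence of barcode-gated MEP2-GFP cells measured by flow cytometry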). The following applies: S. cerevisiae MEP2-GFP strain, 3 h, at 10 µM, stronger effect = higher value, 100% means same as DMSO wells.
The nature of assay [3]: TOR pathway RTG branch CIT2 reporter changes – S. cerevisiae, GFP fusion, multiplex flow cytometry, primary screen (AID 1870;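 active = percent response above a set limit, the screen-wide mean plus 3 SD, cut at about 130% in these data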;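 also: barcoded CIT2-GFP strain pooled with four other GFP strains with rapamycin as positive control; median GFP fluorescence per well over plate mean of DMSO wells so 100% = DMSO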). To be noted: S. cerevisiae CIT2-GFP expression, 3 h, at 10 µM, stronger effect = higher value.
Assay [4] can be described thus: TOR pathway LAP4-GFP level changes – S. cerevisiae, multiplex flow cytometry, primary screen (AID 1873;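 active = GFP signal, as percent of the solvent control, above the screen mean plus 3 SD, about 149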). To be noted: S. cerevisiae LAP4-GFP expression, 3 h, at 10 µM, stronger effect = higher value.
Assay [5] in a line: yeast AGP1-GFP level changes, GLN3 branch – cell-based, multiplex flow cytometry, S. cerevisiae, primary screen (AID 1887;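 active = GFP signal above the screen-wide mean plus 3 SD, that is over about 124.5% of the solvent control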;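 also: AGP1-GFP fusion strain of S. cerevisiae within a five-strain barcoded multiplex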). The following applies: 3 h, at 10 µM, stronger effect = higher value.
A short description of assay [6]: reduced mouse 2C T cell binding to pMHC/ICAM-1 vesicles – MLPCN validation set, flow cytometry, LFA-1/ICAM-1 modulator project, pilot screen (AID 2523;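 active = response below a set limit, under 55% cells CD8-positive and vesicle-bound, and CD8 cells' 90th-percentile brightness under 279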;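 as to vesicle binding response: mean PE anti-B7-1 fluorescence of CD8+ cells relative to row control; 100% = QL9-loaded vesicles with DMSO vehicle in the same plate row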). To be noted: 2C mouse CD8+ T cells, at 7 µM, stronger effect = lower value; double positive events: measured here: CD8+/vesicle+ event percentage.
The target of assay [7] is Integrin beta-1 (Homo sapiens) + Integrin alpha-4 (Homo sapiens) (UniProt P13612+P05556). In words: alpha4beta1 integrin LIBS antibody binding reduction – U937 cells, HUTS-21 mAb, flow cytometry, validation set, VLA-4 allosteric modulator project, pilot screen (AID 2674;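 active = inhibition above 50%, about 3 SD of the validation set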;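 also: antibody binding induced by the VLA-4 ligand LDV present at three times its Kd; 0% = LDV ligand with antibody and no compound and 100% = antibody without LDV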). To be noted: HUTS-21 LIBS mAb binding, at 6.7 µM, stronger effect = higher value, binding induced by LDV ligand.

The nature of assay [8]: calorie-restriction mimetic ROS inhibitors, yeast – validation compound set, pilot screen (AID 2706;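 active = superoxide response below 65% of plate, a cut near 3 SD across the whole screen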;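 also: yeast exposed to compound for one week at 30 degrees C before staining; 100% = mean of all compound wells on the same plate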). To be noted: S. cerevisiae aging, superoxide DHE fluorescence; at 10 µM; stronger effect = lower value.
Assay [9] addresses Beta-adrenergic receptor kinase 1 (Homo sapiens) (UniProt P25098). The assay is described as follows: GRK2 binders displacing RNA aptamer, biochemical, validation, human GRK2, bead flow cytometry (AID 488806;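 active = aptamer binding inhibition above 30%, about 3 SD of noise from non-fluorescent compounds; inactive = inhibition at or below 30%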). The following applies: bead-bound GRK2, FAM-aptamer displacement, at 10 µM, stronger effect = higher value.
Assay [10] concerns the target Beta-2 adrenergic receptor (Homo sapiens) (UniProt P07550). In words: agonist-induced loss of surface beta2AR – cell-based, FAP fluorogen, flow cytometry, validation set, pilot screen (AID 504459;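 active = percent response above 42, roughly 3 SD of non-fluorescent test compounds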;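 also: agonist-driven loss of surface beta2AR via internalization measured by FAP dye flow cytometry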). The following applies: Am2.2-beta2AR cells, at 10 µM, stronger effect = higher value.
For assay [11], the target named is AP-2 complex subunit beta (Homo sapiens) (UniProt P63010). In words: beta-arrestin/AP2 interaction blockers – biochemical, validation set, GST-AP2 beads, flow cytometry, pilot screen (AID 504541;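 active = inhibition above 54%, about 3 SD of non-fluorescent compounds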;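 also: AP2 carries R879A mutation and is captured from E. coli lysate; bead-bound FITC arrestin peptide fluorescence measuring arrestin peptide binding to AP2; 0% = DMSO wells and 100% = excess unlabeled arrestin peptide control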). The following applies: FITC arrestin peptide, at 10 µM, stronger effect = higher value, AP2 beta2 appendage fragment, R879A mutant.
Assay [12] is described as follows: cytosolic pH regulators acting via V-ATPase – S. cerevisiae, pHLuorin, HTS validation (AID 504600; in the data active = response above about 15%;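 also: plate controls were DMSO for no effect and reference compound for full effect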). The following applies: V-ATPase proton transport, at 10 µM, stronger effect = higher value.
Assay [13] has as its system anti-desmoglein-3 scFv antibody binding to human DSG3. The assay is described as follows: blockers of pathogenic pemphigus antibody–desmoglein-3 binding – biochemical, validation compound set, bead-based, flow cytometry, pilot screen (AID 588368;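 active = binding below the plate cutoff, the plate median minus 3 SD, with a reading above zero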;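 also: signal is the median channel fluorescence of bead-bound GFP antibody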). The following applies: Protein G beads, DSG3-Fc, scFv-GFP binding, at 10 µM, stronger effect = lower value.
The nature of assay [14]: Nile Red efflux blockade in pump-expressing yeast – validation compound set, multiplex, phenotypic, pilot screen (AID 588506;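 active = efflux inhibition above 0.42, the validation set average plus 4 SD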;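 also: Nile Red retained in cells so higher fluorescence means more efflux inhibition; 0 = negative control wells and 1 = enniatin B 25 µM full block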). To be noted: S. cerevisiae pump-expressing triplex, Nile Red efflux flow cytometry; at 10 µM; stronger effect = higher value; the pumps come from Candida albicans.
Assay [15] concerns the target ATP-binding cassette sub-family B member 6 (Homo sapiens) (UniProt Q9NP58). In words: blockers of ABCB6-driven porphyrin uptake – K562-ABCB6 cells, flow cytometry, validation set, pilot screen (AID 588550).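 Also: 0% = DMSO wells and 100% = benzethonium chloride 70 µM positive control.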 To be noted: K562-ABCB6 porphyrin accumulation, 1 h, at 10 µM, stronger effect = higher value.
Assay [16] can be described thus: AML differentiation inducers, ER-HoxA9 marrow cells – cell-based, GFP/MAC1 double positive, flow cytometry, validation set, primary screen (AID 588685;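 active = differentiation response of at least 50%, scaled between solvent and reference control, from cells with both markers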;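 also: compound exposure lasts four days before antibody staining and flow analysis; 0% = DMSO wells and 100% = 5 µM fulvestrant positive control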). To be noted: stronger effect = higher value, normalized: vehicle 0, fulvestrant 100.

Inconclusive results are not listed. Calls of active or inactive are those of the source.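 The calls were made as follows, unless noted: active = inhibition above the screen-wide mean plus 3 SD, about 51%; inactive = the rest.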

Sequence of Integrin beta-1 (Homo sapiens) + Integrin alpha-4 (Homo sapiens) (P05556 whole entry, looked up): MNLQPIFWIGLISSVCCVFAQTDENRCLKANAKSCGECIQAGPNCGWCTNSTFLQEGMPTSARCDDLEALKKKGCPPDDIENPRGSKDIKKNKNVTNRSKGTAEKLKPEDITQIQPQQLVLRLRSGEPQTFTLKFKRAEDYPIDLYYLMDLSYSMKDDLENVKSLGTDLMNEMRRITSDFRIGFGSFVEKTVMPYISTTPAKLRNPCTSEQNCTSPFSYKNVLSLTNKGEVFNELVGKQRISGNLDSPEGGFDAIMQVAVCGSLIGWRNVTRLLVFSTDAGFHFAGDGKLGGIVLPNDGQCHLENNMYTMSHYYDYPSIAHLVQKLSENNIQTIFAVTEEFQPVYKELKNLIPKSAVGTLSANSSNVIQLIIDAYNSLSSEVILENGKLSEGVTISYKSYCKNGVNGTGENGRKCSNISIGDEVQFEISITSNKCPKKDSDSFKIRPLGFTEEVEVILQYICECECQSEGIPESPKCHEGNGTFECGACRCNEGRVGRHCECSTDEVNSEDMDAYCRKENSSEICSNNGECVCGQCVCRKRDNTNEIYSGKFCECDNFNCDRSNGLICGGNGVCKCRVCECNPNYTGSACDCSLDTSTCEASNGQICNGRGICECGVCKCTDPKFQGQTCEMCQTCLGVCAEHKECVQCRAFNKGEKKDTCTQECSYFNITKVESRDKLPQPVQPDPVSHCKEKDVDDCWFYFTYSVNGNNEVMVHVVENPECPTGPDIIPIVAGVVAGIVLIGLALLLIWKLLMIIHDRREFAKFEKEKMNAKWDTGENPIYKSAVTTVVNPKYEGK
Sequence of Integrin beta-1 (Homo sapiens) + Integrin alpha-4 (Homo sapiens) (P13612 whole entry, looked up): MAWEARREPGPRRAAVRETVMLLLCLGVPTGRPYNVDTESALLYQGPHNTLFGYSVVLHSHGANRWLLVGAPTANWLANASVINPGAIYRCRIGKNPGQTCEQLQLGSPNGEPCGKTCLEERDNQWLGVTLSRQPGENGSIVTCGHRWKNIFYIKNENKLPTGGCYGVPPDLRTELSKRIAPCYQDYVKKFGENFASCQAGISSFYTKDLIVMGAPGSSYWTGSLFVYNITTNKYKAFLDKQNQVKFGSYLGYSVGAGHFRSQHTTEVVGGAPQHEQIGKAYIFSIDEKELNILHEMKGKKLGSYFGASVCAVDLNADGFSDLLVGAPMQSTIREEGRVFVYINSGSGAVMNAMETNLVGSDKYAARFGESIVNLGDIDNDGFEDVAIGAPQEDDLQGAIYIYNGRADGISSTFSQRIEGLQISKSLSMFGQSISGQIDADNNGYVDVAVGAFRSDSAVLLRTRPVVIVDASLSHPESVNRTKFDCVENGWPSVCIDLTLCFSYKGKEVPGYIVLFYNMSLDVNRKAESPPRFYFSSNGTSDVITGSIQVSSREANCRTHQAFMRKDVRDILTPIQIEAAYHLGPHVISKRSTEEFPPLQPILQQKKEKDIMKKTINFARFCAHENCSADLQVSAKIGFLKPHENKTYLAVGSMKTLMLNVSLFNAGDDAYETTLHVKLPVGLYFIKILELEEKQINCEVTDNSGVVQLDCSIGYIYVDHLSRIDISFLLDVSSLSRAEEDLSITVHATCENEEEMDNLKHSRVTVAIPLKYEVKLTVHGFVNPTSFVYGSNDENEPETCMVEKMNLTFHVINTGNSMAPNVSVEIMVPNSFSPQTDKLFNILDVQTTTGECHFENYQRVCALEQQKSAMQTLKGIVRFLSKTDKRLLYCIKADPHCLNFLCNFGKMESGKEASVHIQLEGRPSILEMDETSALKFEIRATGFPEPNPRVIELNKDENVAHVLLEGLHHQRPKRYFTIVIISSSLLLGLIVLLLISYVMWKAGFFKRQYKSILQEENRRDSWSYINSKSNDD
Sequence of ATP-binding cassette sub-family B member 6 (Homo sapiens) (Q9NP58 whole entry, looked up): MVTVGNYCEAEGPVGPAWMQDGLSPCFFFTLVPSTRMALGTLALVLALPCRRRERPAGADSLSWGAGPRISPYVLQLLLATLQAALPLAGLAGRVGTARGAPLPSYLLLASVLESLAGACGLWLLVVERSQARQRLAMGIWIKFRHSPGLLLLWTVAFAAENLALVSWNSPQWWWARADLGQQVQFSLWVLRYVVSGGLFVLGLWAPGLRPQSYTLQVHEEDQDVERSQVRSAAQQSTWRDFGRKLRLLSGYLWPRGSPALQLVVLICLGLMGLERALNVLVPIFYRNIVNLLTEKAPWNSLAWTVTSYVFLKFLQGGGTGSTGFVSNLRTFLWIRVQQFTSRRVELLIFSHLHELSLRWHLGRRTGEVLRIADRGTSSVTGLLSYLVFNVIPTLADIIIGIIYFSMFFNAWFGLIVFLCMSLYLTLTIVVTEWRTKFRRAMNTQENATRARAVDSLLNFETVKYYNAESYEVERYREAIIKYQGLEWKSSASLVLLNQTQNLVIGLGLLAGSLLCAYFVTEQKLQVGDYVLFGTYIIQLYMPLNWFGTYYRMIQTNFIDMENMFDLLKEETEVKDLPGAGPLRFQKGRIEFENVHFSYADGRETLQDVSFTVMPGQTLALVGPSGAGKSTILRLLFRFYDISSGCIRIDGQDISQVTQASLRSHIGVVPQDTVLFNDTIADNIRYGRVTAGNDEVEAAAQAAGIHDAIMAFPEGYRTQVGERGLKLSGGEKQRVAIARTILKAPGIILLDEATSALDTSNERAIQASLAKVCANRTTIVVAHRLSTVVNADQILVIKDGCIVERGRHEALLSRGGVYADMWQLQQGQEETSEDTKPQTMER
Sequence of AP-2 complex subunit beta (Homo sapiens) (P63010 whole entry, looked up, the tested form may be a part, one chain of several): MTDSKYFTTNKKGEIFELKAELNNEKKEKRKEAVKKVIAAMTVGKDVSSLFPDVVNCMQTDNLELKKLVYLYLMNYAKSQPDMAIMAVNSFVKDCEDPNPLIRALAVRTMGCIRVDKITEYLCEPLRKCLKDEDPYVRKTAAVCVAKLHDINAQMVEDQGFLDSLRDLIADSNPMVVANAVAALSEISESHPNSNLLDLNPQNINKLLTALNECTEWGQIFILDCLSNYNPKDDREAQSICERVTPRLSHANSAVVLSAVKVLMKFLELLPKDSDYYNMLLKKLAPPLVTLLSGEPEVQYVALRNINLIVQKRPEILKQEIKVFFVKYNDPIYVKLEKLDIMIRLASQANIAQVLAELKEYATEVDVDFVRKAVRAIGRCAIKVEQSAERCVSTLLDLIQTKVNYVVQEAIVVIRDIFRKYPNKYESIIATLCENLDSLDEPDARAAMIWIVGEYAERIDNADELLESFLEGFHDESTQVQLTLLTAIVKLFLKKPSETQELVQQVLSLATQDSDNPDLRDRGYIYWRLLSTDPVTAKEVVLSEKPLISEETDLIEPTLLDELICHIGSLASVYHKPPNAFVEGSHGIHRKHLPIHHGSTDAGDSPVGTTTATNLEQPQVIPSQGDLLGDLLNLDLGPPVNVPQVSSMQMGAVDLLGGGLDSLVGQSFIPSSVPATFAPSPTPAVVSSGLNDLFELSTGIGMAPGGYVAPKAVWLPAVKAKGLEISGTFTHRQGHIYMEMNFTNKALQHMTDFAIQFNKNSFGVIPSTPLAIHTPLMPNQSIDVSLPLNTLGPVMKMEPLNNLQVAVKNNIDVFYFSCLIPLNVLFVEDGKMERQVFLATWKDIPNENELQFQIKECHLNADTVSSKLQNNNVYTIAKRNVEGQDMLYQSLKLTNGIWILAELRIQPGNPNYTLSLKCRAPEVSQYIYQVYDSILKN
Sequence of Beta-adrenergic receptor kinase 1 (Homo sapiens) (P25098 whole entry, looked up): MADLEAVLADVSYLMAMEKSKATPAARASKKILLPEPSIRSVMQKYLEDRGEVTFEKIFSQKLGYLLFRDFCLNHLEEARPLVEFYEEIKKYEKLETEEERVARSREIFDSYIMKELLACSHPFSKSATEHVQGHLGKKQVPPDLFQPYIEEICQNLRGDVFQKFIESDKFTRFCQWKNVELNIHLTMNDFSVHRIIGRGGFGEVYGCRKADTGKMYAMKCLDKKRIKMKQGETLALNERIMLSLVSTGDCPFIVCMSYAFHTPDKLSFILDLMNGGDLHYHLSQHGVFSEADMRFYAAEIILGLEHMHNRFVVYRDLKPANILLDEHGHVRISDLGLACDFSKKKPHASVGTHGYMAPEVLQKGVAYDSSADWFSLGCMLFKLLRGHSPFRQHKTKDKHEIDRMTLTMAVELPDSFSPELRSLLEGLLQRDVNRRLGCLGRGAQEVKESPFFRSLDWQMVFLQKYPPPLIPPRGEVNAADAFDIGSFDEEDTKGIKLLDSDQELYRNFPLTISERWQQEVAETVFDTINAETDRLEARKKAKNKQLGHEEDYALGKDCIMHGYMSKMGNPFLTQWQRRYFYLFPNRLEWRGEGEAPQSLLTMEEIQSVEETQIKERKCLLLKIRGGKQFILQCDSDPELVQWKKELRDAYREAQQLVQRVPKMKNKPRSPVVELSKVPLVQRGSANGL
Sequence of Beta-2 adrenergic receptor (Homo sapiens) (P07550 whole entry, looked up): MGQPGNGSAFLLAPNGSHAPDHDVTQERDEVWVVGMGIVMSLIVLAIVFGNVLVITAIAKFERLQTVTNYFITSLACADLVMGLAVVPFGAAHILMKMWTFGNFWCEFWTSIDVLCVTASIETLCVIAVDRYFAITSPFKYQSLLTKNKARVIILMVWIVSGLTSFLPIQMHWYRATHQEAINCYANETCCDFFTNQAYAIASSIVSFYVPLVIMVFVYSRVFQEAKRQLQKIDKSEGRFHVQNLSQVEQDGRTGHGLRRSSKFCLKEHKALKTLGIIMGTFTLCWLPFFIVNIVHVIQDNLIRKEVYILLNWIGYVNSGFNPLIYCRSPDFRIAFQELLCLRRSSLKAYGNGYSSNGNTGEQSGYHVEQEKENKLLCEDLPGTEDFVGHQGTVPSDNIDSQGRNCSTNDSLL

In the case of `CCOc1ccc(N2C(=O)CC(NCCNc3ccc([N+](=O)[O-])cn3)C2=O)cc1` (stereo not given), the percent of DMSO control GFP in [1] was 103% (inactive). Besides, the GFP response vs DMSO in [2] was 95.6% (inactive); in [4], 98% (inactive). In addition, the percent response of DMSO control in assay [3] was 106% (inactive). In [5], the GFP response, % of DMSO is 93% (inactive). In assay [6], this compound registered a double positive events of 53.2%. Moreover, the vesicle binding response in assay [6] was 145% (inactive). For the same compound, the inhibition in assay [7] is 15% (inactive); in [11] it was -8.05% (inactive); in [15], 8% (inactive). Besides, in assay [8], the superoxide response (% of plate) was 94.4% (inactive). Besides, in assay [9], the aptamer binding inhibition is 0% (inactive). The response is 1.65% (inactive) in assay [10] and 4.15% (inactive) in assay [12]. Also, the binding (% of control) in [13] was 98.8% (inactive). The efflux inhibition (fraction of control) in assay [14] is 0.06 (inactive). For the same compound, in assay [16], the differentiation response is -4.57% (inactive).
Consider `CSc1ccc(/C=N/N2CCN(Cc3ccc(C)cc3C)CC2)cc1`, for which the percent of DMSO control GFP in assay [1] is 100% (inactive). In addition, the GFP response vs DMSO in assay [2] is 99.7% (inactive); in assay [4], 97% (inactive). Moreover, in assay [3], the percent response of DMSO control was 110% (inactive). Moreover, the GFP response, % of DMSO in assay [5] was 96.3% (inactive). The same compound had a double positive events in [6] of 61.9%. The vesicle binding response in assay [6] was 118% (inactive). Besides, the inhibition in assay [7] was -5.11% (inactive); in [11], 7.81% (inactive); in assay [15] it was 25% (inactive). In addition, the superoxide response (% of plate) in [8] is 97.2% (inactive). Further, the aptamer binding inhibition in [9] was -2% (inactive). Moreover, the response is 6.9% (inactive) in [10] and 4.06% (inactive) in assay [12]. Besides, in assay [13], the binding (% of control) is 103% (inactive). The efflux inhibition (fraction of control) in [14] is 0.22 (inactive). Moreover, the differentiation response in assay [16] was 11.5% (inactive).
As to `COC(=O)c1ccc2c(c1)C(=O)/C(=C/c1ccc(O)cc1)O2`, the percent of DMSO control GFP in [1] was 95.4% (inactive). For the same compound, the figures for the GFP response vs DMSO in assay [2] and in [4] were 109% (inactive) and 111% (inactive), respectively. Besides, in [3], the percent response of DMSO control is 92% (inactive). Moreover, in [5], the GFP response, % of DMSO was 95.5% (inactive). In addition, the double positive events in assay [6] is 59%. Moreover, the vesicle binding response in assay [6] is 90.4% (inactive). In addition, the inhibition was -8.62% (inactive) in assay [7], 6.94% (inactive) in assay [11] and 2% (inactive) in assay [15]. Besides, the superoxide response (% of plate) in assay [8] was 102% (inactive). Also, the aptamer binding inhibition in assay [9] is 2% (inactive). For the same compound, the response was -5.34% (inactive) in assay [10] and -1.86% (inactive) in [12]. Further, the binding (% of control) in assay [13] was 100% (inactive). Also, in [14], the efflux inhibition (fraction of control) is 0.19 (inactive). Further, in [16], the differentiation response is -26.4% (inactive).
Take `COC(=O)c1[nH]c2ccc(C)cc2c1NC(=O)CN1CCc2cc(OC)c(OC)cc2C1`: the percent of DMSO control GFP in [1] is 106% (inactive). The GFP response vs DMSO in [2] was 111% (inactive); in [4] it was 103% (inactive). For the same compound, the percent response of DMSO control in [3] is 117% (inactive). Besides, the GFP response, % of DMSO in [5] was 105% (inactive). In [6], this compound came in with a double positive events of 63.8%. Moreover, the vesicle binding response in assay [6] was 296% (inactive). The inhibition was -11.8% (inactive) in assay [7], -5.24% (inactive) in assay [11] and 24% (inactive) in [15]. Besides, in assay [8], the superoxide response (% of plate) is 130% (inactive). Further, the aptamer binding inhibition in [9] was 4% (inactive). For the same compound, the response in assay [10] is 10.4% (inactive); in assay [12], -3.57% (inactive). For the same compound, the binding (% of control) in [13] was 101% (inactive). Besides, the efflux inhibition (fraction of control) in [14] was 0.5 (active). Further, the differentiation response in assay [16] was -10.4% (inactive).
For the compound `O=C1CN(O)C=C2N=c3ccccc3=C2N1c1ccc([N+](=O)[O-])cc1`, the percent of DMSO control GFP in [1] is 106% (inactive). Further, the GFP response vs DMSO in assay [2] is 108% (inactive); in assay [4] it was 101% (inactive). Further, the percent response of DMSO control in assay [3] was 107% (inactive). Moreover, in assay [5], the GFP response, % of DMSO is 107% (inactive). Further, in assay [6], the double positive events turned out to be 61.3%. Further, in assay [6], the vesicle binding response was 124% (inactive). Further, the inhibition is -17.2% (inactive) in [7], -5.08% (inactive) in assay [11] and 19% (inactive) in [15]. In [8], the superoxide response (% of plate) is 106% (inactive). In addition, in assay [9], the aptamer binding inhibition was 2% (inactive). The response is -10.9% (inactive) in assay [10] and 1% (inactive) in assay [12]. The binding (% of control) in assay [13] was 100% (inactive). Also, in assay [14], the efflux inhibition (fraction of control) is -0.13 (inactive). Besides, in [16], the differentiation response is -3.11% (inactive).
